# Measurements: PubChem BioAssay (EPA / NIEHS)
# Where a structure was tested more than once in an assay, its records may differ in their call. Calls of active or inactive are those of the source. Rule for the calls: active = hit-call score of the fitted dose curve at least 0.9, where 1 is the maximum; inactive = score below 0.9.
# Test: ATG_NRF2_ARE_CIS: Attagene CIS-FACTORIAL HepG2 Assay for human Nuclear Factor Erythroid 2 Related Factor 2 (NFR2) response to Antioxidant Response Elements (ARE) (AID 2282992)
# Details: HepG2 Attagene ARE/NRF2 reporter, transcription factor activity; actives raise or lower the signal
# Procedure: ATG_CIS is a cell-based, multiplexed-readout assay that uses HepG2, a human liver cell line, with measurements taken at 24 hours after chemical dosing in a 24-well plate.ATG_NRF2_ARE_CIS is one of 52 assay component(s) measured or calculated from the ATG_CIS assay. It is designed to make measurements of mRNA induction, a form of inducible reporter, as detected with fluorescence intensity signals by Reverse transcription polymerase chain reaction (RT-PCR) and Capillary electrophoresis technology.Data from the assay component ATG_NRF2_ARE_CIS was analyzed into 1 assay endpoint. This assay endpoint, ATG_NRF2_ARE_CIS, was analyzed with bidirectional fitting relative to DMSO as the negative control and baseline of activity. Using a type of inducible reporter, measures of mRNA for gain or loss-of-signal activity can be used to understand the reporter gene at the transcription factor-level as they relate to the gene NFE2L2. Furthermore, this assay endpoint can be referred to as a primary readout, because this assay has produced multiple assay endpoints where this one serves a reporter gene function. To generalize the intended target to other relatable targets, this assay endpoint is annotated to the dna binding intended target family, where the subfamily is basic leucine zipper.
# Human liver HepG2 cells are transiently transfected with multiple reporter transcription units (MRTUs) in 6-well plates using FuGene 6 reagent (Roche; 3 ml FuGene/1 mg DNA). The MRTU constructs are regulated by a cis-regulating element (promoter). […] A major difference between the CIS and TRANS system is that in CIS activities of endogenous TFs are measured, whereas the TRANS assay evaluates changes in activities of exogenous, chimeric NR-Gal4 proteins. […] At the end of 24 hour incubation, total RNA was isolated using TriZol reagent (Invitrogen). The isolated RNA is then reverse-transcribed using oligo(dT) primer and Mo-MLV reverse transcriptase (Invitrogen) with DNAse I (Ambion) treatment for 30 min. The one-tenth of the produced cDNA was amplified by PCR using Taq DNA polymerase (Invitrogen) and two reporter sequence-specific primers. The PCR products were fluorescently labeled by primer extension with 6-arboxyfluorescein (6-FAM) 5'-labeled reporter sequence-specific primer (2 min at 95 C, 20 s at 68 C and 10 min at 72 C) and these products were digested with 5U of HpaI (New England Biolabs) for 2h at 37 C. The fragments were purified using Qiaquick PCR columns (Qiagen), analyzed on an ABI 3130xL genetic analyzer (Applied Biosystems) with peak positions identified by using a set of X-rhodamine (ROX)-labeled MapMarker1000 molecular weight standards (BioVentures). The raw capillary electrophoresis data was processed using Attagraph software (Attagene).
Compound,outcome,AC50
CCCO[Si](OCCC)(OCCC)OCCC,inactive,–
c1ccc2scnc2c1,–,42.1 µM (active)
CC(C)C(=O)c1ccccc1,inactive,–
CC(=O)c1cccnc1,inactive,–
C=COCC1CCC(COC=C)CC1 (stereo not given),–,179 µM (active)
Cc1ccncc1,inactive,–
CCOC(=O)CC(C)C,inactive,–
CCCCCCCCCCCCS,–,26.4 µM (active)
CCCCCCCCCCO[C@@H]1O[C@H](CO)[C@@H](O)[C@H](O)[C@H]1O,–,100 µM (active)
CC(=O)CCC=C(C)CCC=C(C)C,–,53 µM (active)
CC(=O)CC(C)(C)C1CCCCC1,inactive,–
CC(=O)CCc1ccc(O)cc1,inactive,–
CCO[Si](CC)(OCC)OCC,–,19.8 µM (active)
CCCCCCCCOC(=O)c1ccc(O)cc1,inactive,–
CC(C)CCOC(=O)CC(C)C,inactive,–
CCC(=O)OCC=Cc1ccccc1,–,36.3 µM (active)
OCC=Cc1ccccc1,–,65.9 µM (active)
CC(C)Cc1ccccc1,inactive,–
CCCCC1CCCCC(=O)O1 (stereo not given),inactive,–
N=C1N=C(N)c2ccccc21,inactive,–

Compound,outcome,AC50
CCCCCC#CC(=O)OC,–,23.9 µM (active)
CCCC1CCC(=O)CC1,inactive,–
Cc1cccc(C)c1,inactive,–
O=S(=O)(O)c1cc(S(=O)(=O)O)c2c(N=Nc3ccccc3)c(O)ccc2c1,inactive,–
C=CC(C)CCCC(C)(C)O (stereo not given),inactive,–
CCCCCCCCCOS(=O)(=O)O,inactive,–
CC(O)CNCC(C)O (stereo not given),inactive,–
COC(=O)c1cccc(C(=O)OC)c1,–,24.7 µM (active)
C[N+](C)(C)CCO,–,101 µM (active)
C#C[C@]1(O)CC[C@H]2[C@@H]3CCc4cc(O)ccc4[C@H]3CC[C@@]21C,inactive,187 µM (active)
O=C(C=Cc1ccccc1)OCCCc1ccccc1,–,58 µM (active)
O=C1OC2(c3ccc(O)cc3Oc3cc(O)ccc32)c2ccccc21,inactive,–
CC(C)(C)c1cccc(O)c1,inactive,–
CC(=O)c1ccc(C)cc1,inactive,–
CCOC(=O)C=Cc1ccccc1,–,42.3 µM (active)
[Cl][Dy]([Cl])[Cl],inactive,–
CC(=O)OCC=C(C)CCC=C(C)CCC=C(C)C,–,49.5 µM (active)
S=c1[nH][nH]c(=S)s1,inactive,–
O=S(=O)(O)CCCN1CCOCC1,inactive,–
